# mHTT-CaM PPI inh: disrupts binding of mutant huntingtin to calmodulin. AlphaScreen His-mHTT/GST-CaM binding, luminescence. P42858. 190,000 tested, 3.6% active. AID 1671202. inhibition, % at 15 µM;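 further: 0% = both proteins with DMSO and 100% = one protein alone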
# Pf apPOL block: Pf-apPOL DNA polymerase inhibition; AID 1794808; 210,000 tested, 0.25% active; inhibition, % at 10 µM; Recombinant Pf-apPOL, molecular beacon fluorescence, 1.5 h
# * = called active by the depositor; i = inactive; · = not tested or not shown. Only some compounds are listed: those with a hit (about 3.5% of all), similar ones and a draw of the others. No stated cut-off is given here; in the data, active means inhibition above about 50%; inactive means the rest.
SMILES,mHTT-CaM PPI inh,Pf apPOL block
CCn1c(-c2ccc(OC)cc2)cn2c3c(=O)[nH]c(=O)n(C)c3nc12,-25,-10
Cc1ccc(NC(=O)Cc2nc(-c3ccccc3)n[nH]2)cc1C,-3,-3
O=C1CC(=C2C(=O)c3ccccc3C2=O)c2ccccc21,86*,·
CCCOc1ccc(-c2nc3s/c(=C\c4ccccc4F)c(=O)n3n2)cc1,-5,4
CCOc1ccccc1C(=O)N1CCc2cc(OC)c(OC)cc2C1COc1ccccc1OC (configuration not stated),55*,-4
Cc1nc2ccccn2c1-c1csc(NCc2ccccc2)n1,36,-3
NC(=O)c1ccc(-c2nnc(Nc3ccc(C(=O)Nc4ccccc4)cc3)c3ccccc23)cc1,87*,-7
CCN1C(=O)c2cccnc2Sc2cc(NC(=O)C(C)(C)C)ccc21,19,6
O=C(C1CCN(Cc2ccccc2F)CC1)N1CCN(Cc2ccc3c(c2)OCO3)CC1,2,-3
Cc1ccc(C=C2Oc3c(ccc4c3CN(Cc3ccccn3)CO4)C2=O)o1,100*,4
CC(C)(C)n1nc2c(c1NC(=O)CCc1ccccc1)CSC2,3,0
Cn1cc2c3c(cccc31)CN(C(=O)C1CCCC1)CC2,39,-4
CC(C)c1cc(C2CCCN2C(=O)Nc2ccc3c(c2)OCCO3)no1 (configuration not stated),-3,-2
O=C1N(Cc2ccccc2)c2ccccc2C1(Cc1ccccc1)c1ccccc1 (configuration not stated),·,0
CC(=O)C1=C(C)Nc2sc(C(=O)c3cccc([N+](=O)[O-])c3)c(N)c2C1c1cccnc1 (configuration not stated),57*,0
CCOC(=O)C(NC(=O)c1cccnc1)(Nc1ccccc1C(F)(F)F)C(F)(F)F (configuration not stated),·,-6
CNC(=O)N1CCCC(c2cccc(C(=O)N3CCN(c4cc(C)ccc4C)CC3)c2)C1 (configuration not stated),80*,-6
CC(=O)C1=C(C)NC(C)=C(C(C)=O)C1c1cccc([N+](=O)[O-])c1,·,-8
Cc1ccn2cc(C(=O)N3CCN(c4ccccc4C)CC3)nc2c1,5,0
COc1ccc(C2/C=C\CN(CC3CCCCC3)CC(=O)N2Cc2ccc(F)cc2)cc1 (configuration not stated),34,-3
Cc1nc2c(C(=O)NC3CC3)cnn2c(C)c1Cc1cccc(Br)c1,92*,-4
CC1=C(C#N)C(c2cccnc2)C2=C(CC(c3ccc(Cl)cc3)CC2=O)N1 (configuration not stated),-4,1
O=C(NCc1ccccc1)C1CCN(c2nccn3nc(-c4ccc(F)cc4)cc23)CC1,8,1
Cc1nc(C(=O)Nc2ccc(Oc3ccccc3)cc2)c(C)n1C1CCN(C)CC1,82*,-6
NC(=O)/C(=N\O)c1nc(-c2ccc(Br)cc2)cs1,i,-11
SMILES,mHTT-CaM PPI inh,Pf apPOL block
CC1=NN2C(C1)c1ccccc1OC21C(=O)Nc2ccccc21 (configuration not stated),80*,-13
O=c1[nH]c(O)c(C=C2C=Nc3ccccc32)[nH]1,·,-18
CC1=CC(=O)C(C(C)C)=C/C1=N\OC(=O)c1ccc(C(C)(C)C)cc1,i,-5
CCCOc1ccc(N2C(=O)CC(NCCCc3ccccc3)C2=O)cc1 (configuration not stated),-6,-4
c1ccc(-c2cc(-c3ccccc3)c3nncn3n2)cc1,-2,·
CCN1c2cc(C)ccc2-n2cccc2C12CCN(C(=O)Nc1ccc(C)cc1)CC2,44,-6
CCN1CCc2c(sc(N)c2C#N)C1,7,-22
Cc1cccc(NC(c2ccccc2F)c2ccc3ccc(C)nc3c2O)n1 (configuration not stated),71*,-4
N=c1c(C(=O)NCCc2ccccc2)cc2c(=O)n3ccccc3nc2n1Cc1ccco1,52*,-17
O=C(Nc1ccc([N+](=O)[O-])cc1O)C1C2CC/C=C\CCC21 (configuration not stated),40,93*
CCN(CC)c1nc(C)nc2sc(C(=O)Nc3cc(OC)c(OC)c(OC)c3)c(C)c12,51*,-4
Cc1ccccc1NC(=O)Cc1nc(-c2ccccc2)n[nH]1,4,-3
CCCNc1c(N)cc(C(F)(F)F)cc1[N+](=O)[O-],55*,-41
COc1ccc(C2CC(=O)Nc3n[nH]c(-c4ccc(Cl)cc4)c32)c(OC)c1 (configuration not stated),39,-3
Cc1c(Cl)cccc1NS(=O)(=O)c1cc2c(s1)CCN(C(=O)C1CCC1)C2,51*,-3
O=C(Nc1nc(-c2nc3ccccc3s2)cs1)c1ccno1,-8,5
O=C(Nc1cccc2ccc(-n3ccnc3)nc12)c1ccsc1,51*,-6
CC(C)(C)N1C(=O)NC(=O)/C(=C\c2ccc([N+](=O)[O-])s2)C1=O,4,-5
CC1CCCN(c2nc(NCC(=O)O)nc(N)c2[N+](=O)[O-])C1 (configuration not stated),-18,-5
CCCOc1cccc(C(=O)Nc2ccc(Cl)c(-c3nc4ncccc4o3)c2)c1,-6,1
COc1cc(CNc2ccc3c(c2)CCC3)c([N+](=O)[O-])cc1OC,71*,1
Cc1ccc(NC(=O)Cn2c(C(C)C)nc3c(c2=O)CN(Cc2ccccc2)CC3)cc1C,-7,-6

# Screening data as filed in PubChem.
